Data taken from PubChem BioAssay (NCATS).
Measured potencies and affinities stand elsewhere. Values without a mark were called inactive. How the calls were made is not given here.

Settings: Ebola virus entry assay, green fluorescence channel
Further: 0% is about no effect.

| SMILES | efficacy |
| --- | --- |
| NCCNc1cccc2ccccc12 | 85.8% |
| CCCCCCCCOc1ccccc1C(=O)Nc1ccc(C(=O)OCC[N+](C)(CC)CC)cc1 | -202% |
| CCCC(C(=O)OCCN(CC)CC)(c1ccccc1)c1ccccc1 | -182% |
| CCC(C(=O)OCCOCCN(CC)CC)c1ccccc1 (centres undefined) | 61.4% |
| C[C@@H]1C[C@H]2[C@@H]3C[C@H](F)C4=CC(=O)C(Cl)=C[C@]4(C)[C@@]3(F)[C@@H](O)C[C@]2(C)[C@@]1(O)C(=O)CO | 76% |
| CCC(=O)c1ccc2c(c1)N(CCCN(C)C)c1ccccc1S2 | 153% |
| COc1cc(N)c(Cl)cc1C(=O)NC1CCN(Cc2ccccc2)CC1 | 43.1% |
| CCCCCCOC(=O)NC(=N)c1ccc(NCc2nc3cc(C(=O)N(CCC(=O)OCC)c4ccccn4)ccc3n2C)cc1 | 128% |
| COc1cc(N)c(Cl)cc1C(=O)NC1CCN(CCCOc2ccc(F)cc2)CC1OC (centres undefined) | 45% |
| CCN(CC)CCNc1ccc(CO)c2sc3ccccc3c(=O)c12 | 47.9% |
| CCCCCN=C(N)N/N=C/c1c[nH]c2ccc(OC)cc12 | -150% |
| CCN1C(=O)c2ccccc2C1Nc1ccc(OCCN2CCCCC2)cc1 (centres undefined) | 33.9% |
| COc1ccc(CCN(C)CCCC(C#N)(c2cc(OC)c(OC)c(OC)c2)C(C)C)cc1OC (centres undefined) | 75% |
| C[C@@H]1C[C@H]2[C@@H]3CCC4=CC(=O)C=C[C@]4(C)[C@@]3(Cl)[C@@H](O)C[C@]2(C)[C@@]1(OC(=O)c1ccco1)C(=O)CCl | 39.8% |
